Out of some 39,000 compounds screened, about 1,500 (3.8%) were called active. The full list was thinned out, with actives kept by preference.

Consider 35 molecules from the antibiotic and cytotoxicity screens of Wong et al. (2023).

This assay relates to HSkMC (human skeletal muscle cells). The assay can be described thus: cytotoxicity call (relative viability < 0.9). The note with it: 10 µM.
As for `C[C@@H]1CCCCO[C@@H](CN(C)C(=O)Nc2cccc3ccccc23)[C@H](C)CN([C@@H](C)CO)C(=O)c2cc(NC(=O)c3ccncc3)ccc2O1`, the cytotoxicity call is “inactive”. Take `COc1ccc(-c2cnc3c(c2)C(=O)N([C@H](C)CO)C[C@H](C)[C@H](CN(C)C(=O)Cc2ccncc2)O3)cc1`: the cytotoxicity call is “inactive”. Turning to `C[C@@H]1CN([C@@H](C)CO)C(=O)c2cccc(NC(=O)c3cnccn3)c2O[C@H]1CN(C)S(=O)(=O)c1ccc(Cl)cc1`, the cytotoxicity call is “inactive”.

Turning to `CN1C2=CC(=O)/C(=N\NC(N)=O)C=C2C[C@H]1S(=O)(=O)O`, the cytotoxicity call was “inactive”. Turning to `COc1ccc(S(=O)(=O)Nc2cccc3c2O[C@H](CN(C)S(=O)(=O)c2ccc(C)cc2)[C@@H](C)CN([C@H](C)CO)C3=O)cc1`, the cytotoxicity call was “inactive”. Regarding `NCC[C@@H]1CC[C@@H](NC(=O)c2ccccc2F)[C@@H](CO)O1`, the cytotoxicity call is “inactive”. For the molecule `C[C@H](CO)N1C[C@H](C)[C@H](CN(C)C(=O)Nc2ccc(F)cc2)Oc2ccc(NC(=O)CCCCCC(=O)Nc3ccccc3N)cc2C1=O`, the cytotoxicity call was “inactive”. With `COc1ccc(CN(C)C[C@@H]2OCCCC[C@@H](C)Oc3ccc(NS(=O)(=O)c4ccc(OC)cc4)cc3C(=O)N([C@@H](C)CO)C[C@H]2C)cc1` the entry was “inactive”; with `C[C@H](CO)N1C[C@H](C)[C@@H](CN(C)Cc2ccc(Cl)c(Cl)c2)Oc2ccc(NC(=O)NC3CCCCC3)cc2C1=O`, “inactive”; with `Cc1ccc(S(=O)(=O)Nc2ccc3c(c2)CC(=O)N([C@@H](C)CO)C[C@H](C)[C@@H](CN(C)Cc2ccc(Oc4ccccc4)cc2)O3)cc1`, “active”. Take `C[C@@H]1CN([C@H](C)CO)S(=O)(=O)c2ccc(-c3ccc(C(=O)N(C)C)cc3)cc2O[C@H]1CN(C)C(=O)C1CC1`: the cytotoxicity call was “inactive”.

Consider `CC(C)(C)[S@@](=O)N1Cc2cc(C(=O)NCc3ccc4c(c3)OCO4)nc(CCNS(=O)(=O)c3ccccc3)c2[C@H]1CCO`, for which the cytotoxicity call is “inactive”.

With `Cn1nc(-c2ccccn2)nc2c(=O)n(C)c(=O)nc1-2`, the cytotoxicity call is “active”. With `CN1C(=O)c2cc(NC(=O)c3ccc(C(F)(F)F)cc3)ccc2OC[C@@H]2O[C@@H](CC(=O)NC3Cc4ccccc4C3)CC[C@@H]21` the entry was “inactive”; with `C[C@@H]1CCCCO[C@H](CN(C)Cc2ccc3c(c2)OCO3)[C@@H](C)CN([C@H](C)CO)C(=O)c2cc(NC(=O)Nc3ccc(C(F)(F)F)cc3)ccc2O1`, “active”. For the molecule `COc1ccc2c(c1)/C(=N\O)C(=O)N2`, the cytotoxicity call is “inactive”. As to `O=C(C[C@@H]1C[C@H]2c3cc(NC(=O)Nc4ccc(C(F)(F)F)cc4)ccc3O[C@H]2[C@H](CO)O1)NCc1cc(F)ccc1F`, the cytotoxicity call is “inactive”. For `COc1ccc(S(=O)(=O)Nc2ccc3c(c2)C(=O)N([C@@H](C)CO)C[C@@H](C)[C@@H](CN(C)C(=O)Nc2ccccc2)OCCCC[C@@H](C)O3)cc1`, the cytotoxicity call is “inactive”.

Turning to `COCCNC(=O)C[C@H]1CC[C@@H]2[C@@H](COc3ccc(NS(=O)(=O)c4ccc(Cl)cc4)cc3C(=O)N2C)O1`, the cytotoxicity call was “inactive”. For `COc1ccc(CN(C)C[C@@H]2Oc3ccc(NC(=O)C4CC4)cc3CC(=O)N([C@@H](C)CO)C[C@@H]2C)cc1`, the cytotoxicity call was “inactive”. Turning to `COc1ccc(CN(C)C[C@@H]2Oc3ccc(NC(=O)Nc4cccc5ccccc45)cc3CC(=O)N([C@@H](C)CO)C[C@@H]2C)cc1`, the cytotoxicity call is “active”. Consider `C[C@@H]1CN([C@@H](C)CO)C(=O)c2cc(NC(=O)NC3CCCCC3)ccc2O[C@@H](C)CCCCO[C@@H]1CN(C)Cc1ccc(C(F)(F)F)cc1`, for which the cytotoxicity call was “inactive”. As for `COc1ccc(S(=O)(=O)N(C)C[C@@H]2Oc3ccc(N(C)C)cc3CC(=O)N([C@H](C)CO)C[C@@H]2C)cc1`, the cytotoxicity call was “active”. For the molecule `O=C1N(Cc2ccccc2)Cc2ccccc2C[C@]12N=C(c1ccc(OCCCO)cc1)O[C@@H]2c1ccccc1`, the cytotoxicity call was “inactive”. The same measure for `Cl.N=C(NN=Cc1ccc(Cl)cc1)NN=Cc1ccc(Cl)cc1`: “active”; for `COc1ccc(NC(=O)Nc2ccc3c(c2)CC(=O)N([C@@H](C)CO)C[C@H](C)[C@H](CN(C)C(=O)Nc2cccc4ccccc24)O3)cc1`: “inactive”; for `O=C(C[C@@H]1C[C@H]2c3cc(NC(=O)Nc4ccccc4F)ccc3O[C@H]2[C@@H](CO)O1)NCc1ccc(Oc2ccccc2)cc1`: “inactive”.

With `C[C@H](CO)N1C[C@H](C)[C@H](CN(C)C(=O)Nc2ccc(C(F)(F)F)cc2)Oc2c(NC(=O)NC3CCCCC3)cccc2C1=O`, the cytotoxicity call was “inactive”. As for `C[C@H]1O[C@@H](OC(=O)[C@]23CCC(C)(C)C[C@H]2C2=CC[C@H]4[C@@]5(C)CC[C@H](O[C@@H]6O[C@H](C(=O)O)[C@@H](O)[C@H](O[C@@H]7OC[C@@H](O)[C@H](O)[C@H]7O)[C@H]6O[C@@H]6O[C@H](CO)[C@H](O)[C@H](O)[C@H]6O)[C@@](C)(C=O)[C@@H]5CC[C@@]4(C)[C@]2(C)C[C@H]3O)[C@H](O[C@H]2O[C@@H](CO)[C@@H](O)[C@@H](O)[C@@H]2O)[C@@H](O)[C@H]1O[C@@H]1O[C@H](C)[C@@H](O[C@H]2OC[C@@H](O)[C@@H](O)[C@@H]2O)[C@H](O)[C@@H]1O`, the cytotoxicity call was “inactive”. Regarding `C[C@H](CO)N1C[C@H](C)[C@@H](CN(C)Cc2ccc(-c3ccccc3)cc2)Oc2c(NC(=O)c3nc4ccccc4s3)cccc2C1=O`, the cytotoxicity call was “inactive”. For `CC=C(C)C(=O)O[C@H]1[C@H](OC(C)=O)[C@]2(CO)[C@H](O)C[C@]3(C)C(=CC[C@@H]4[C@@]5(C)CC[C@H](O[C@@H]6O[C@H](C(=O)O)[C@@H](O[C@@H]7O[C@H](CO)[C@@H](O)[C@H](O)[C@H]7O)[C@H](O)[C@H]6O[C@@H]6O[C@H](CO)[C@@H](O)[C@H](O)[C@H]6O)[C@](C)(CO)[C@@H]5CC[C@]43C)[C@@H]2CC1(C)C`, the cytotoxicity call is “active”. As for `C[C@H]1CN([C@@H](C)CO)C(=O)c2cc(NS(=O)(=O)c3ccc(Cl)cc3)ccc2O[C@@H]1CN(C)Cc1ccc(-c2ccccc2)cc1`, the cytotoxicity call is “inactive”. Consider `NC(=S)N/N=C/c1ccncc1`, for which the cytotoxicity call is “inactive”.

On to `Cc1noc(C)c1NC(=O)N(C)C[C@H]1OCCCC[C@H](C)Oc2ccc(NS(=O)(=O)c3ccc(F)cc3)cc2C(=O)N([C@@H](C)CO)C[C@H]1C`, for which the cytotoxicity call is “inactive”.

On to `COc1ccc(S(=O)(=O)Nc2ccc3c(c2)CC(=O)N([C@@H](C)CO)C[C@H](C)[C@H](CN(C)S(=O)(=O)c2ccc(F)cc2)O3)cc1`, for which the cytotoxicity call was “inactive”.
